Data on 40 compounds can be found in PubChem BioAssay (Tox21).

Results filed as inconclusive are left out. Where a call stands in place of a potency, no number is given. Active and inactive are the calls of the source. The call rests on the fitted dose curve; in most records, active means well fitted inhibition curve with a large enough effect in the repeat runs; inconclusive means weak or mixed curves; inactive means no such curve, though single readings can be large or run the other way.
Potency means the concentration at half of the fitted maximal effect.

Sequence of Cytochrome P450 3A4 (Homo sapiens) (P08684 whole entry, looked up): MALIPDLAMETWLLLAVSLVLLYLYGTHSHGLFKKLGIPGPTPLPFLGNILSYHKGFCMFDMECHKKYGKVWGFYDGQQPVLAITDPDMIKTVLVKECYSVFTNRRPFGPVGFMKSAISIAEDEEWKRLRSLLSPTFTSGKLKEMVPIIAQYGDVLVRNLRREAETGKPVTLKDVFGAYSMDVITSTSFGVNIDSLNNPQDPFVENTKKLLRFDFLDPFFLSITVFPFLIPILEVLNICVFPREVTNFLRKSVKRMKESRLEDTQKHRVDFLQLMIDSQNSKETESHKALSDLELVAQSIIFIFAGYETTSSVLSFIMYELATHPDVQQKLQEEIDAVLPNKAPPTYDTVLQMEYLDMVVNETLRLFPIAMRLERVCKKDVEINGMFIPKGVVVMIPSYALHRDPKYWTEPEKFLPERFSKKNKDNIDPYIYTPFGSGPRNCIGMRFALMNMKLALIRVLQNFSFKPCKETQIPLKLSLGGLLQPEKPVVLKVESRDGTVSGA

The assay addresses Cytochrome P450 3A4 (Homo sapiens) (UniProt P08684). The experiment in a line: Cytochrome P450 Family 3 Subfamily A Member 4 (CYP3A4) small molecule antagonists: luciferase reporter qHTS assay (AID 1671201). Further: nearly all actives have a fitted effect of over 50% in size. To be noted: P450-Glo CYP3A4 enzyme, luciferin luminescence, 1 h; series mostly up to 115 µM. From the text: National Center for Advancing Translational Sciences [NCATS]
U.S. Environmental Protection Agency [EPA]
National Institutes of Environmental Health Sciences [NIEHS]
National Toxicology Program [NTP]
U.S. Food and Drug Administration [FDA]
Cytochrome P450 (CYP) enzymes are membrane-bound hemeproteins that play a key role in metabolism of drugs and xenobiotics. Evaluation of the effect of chemicals on CYP isozymes is useful to minimize the adverse drug reactions and toxicities in drug development process. Tox21 chemicals were tested for their effect on CYP enzyme activities by using P450-Glo (TM) screening systems (Promega Corporation, Madison, WI). These systems provide a luminescent method containing proluciferin substrates and are converted to luciferin products by CYP isozymes. The luciferin products formed are detected with a luciferin detection reagent, and the amount of light produced is proportional to CYP activity. P450-Glo (TM) CYP3A4 screening system (Catalog. No. V9910) was used to detect the compounds that interfere in CYP3A4 activity. The positive control compound used for CYP3A4 assay is ketoconazole (Sigma-Aldrich, St. Louis, MO).
Tox21 Assay Protocol Summary:
Two ul of enzyme-substrate mix was dispensed into medium binding white/solid 1536-well plates (Greiner Bio-One North America Inc., Monroe, NC) using a BioRaptr Flying Reagent Dispenser (FRD, Beckman Coulter, Brea, CA). Compounds dissolved in DMSO and positive control (ketoconazole) were transferred to the assay plates at 23 nl using a Pintool station (Wako, San Diego, CA). The assay plates were incubated at room temperature for 10 min. Then 2 ul of NADPH regeneration solution was added to each well of the assay plates using an FRD and incubated at room temperature for 1 h. The reaction was stopped by adding 4 ul of detection reagent using an FRD and after 20 min incubation at room temperature the luminescence signal was measured using a ViewLux plate reader (Perkin Elmer, Shelton, CT). Data were expressed as relative luminescence units.
(Reporter assays use an easily measured gene product as a stand-in for the process of interest.)
`O=C(COCCOCCOCC(=O)Nc1c(I)cc(I)c(C(=O)O)c1I)Nc1c(I)cc(I)c(C(=O)O)c1I`: the Potency result was “inactive”. Still for that read-out and setting: then `Cc1ccccc1C`, with “inactive”; and `CCCO`, with “inactive”; and `Nc1ccc(S(=O)(=O)NC(=O)c2ccccc2)cc1`, with “inactive”. The same measure, in the same setting: then `Cc1ccc(C(=O)C(=O)O)cc1C`, with “inactive”. The same measure, in the same setting: for `CCCCCCCCCCCCCC(=O)OC` the value was “inactive”; for `CC(=O)N1CCN(c2ccc(O)cc2)CC1`, “inactive”.

Take `CCNC(=O)/C=C/c1cccc(Br)c1`: the Potency entry is “inactive”. On to `CCCCC(C)C(=O)O` (stereo not given), for which the Potency entry is “inactive”. Same read-out and setting: then `COCCOCCOCCOC`, with “inactive”.

As to `Cc1c(C(C)C)c(=O)n(-c2ccccc2)n1C`, the Potency result was “inactive”. Still for that read-out and setting: then `CC1=CC[C@H](CC=O)C1(C)C`, with 63.3 µM (active); and `O=c1cc(O)c(Cl)c[nH]1`, with “inactive”; and `CCCCCCCCCCCCC1CO1` (stereo not given), with “inactive”. Same read-out and setting: then `CCC(=O)OCCC(C)CCC=C(C)C` (stereo not given), with 12.6 µM (active); and `CNCc1ccccc1`, with “inactive”.

In the case of `CC(=O)/C=C/c1ccco1`, the Potency entry was “inactive”. On to `Nc1nc(=O)n([C@@H]2O[C@H](CO)[C@@H](O)[C@@H]2F)cc1I`, for which the Potency result is “inactive”. On the same count and under the same terms, then `COC(=O)CCC(=O)O`, with “inactive”; and `O=C(O)CCNC(=O)c1ccccc1`, with “inactive”. Same read-out and setting: for `CCCOC(=O)CCCCC(=O)OCCC` the value was “inactive”. For the compound `C[C@H](CCC(=O)O)[C@H]1CC[C@H]2[C@@H]3[C@H](O)C[C@@H]4C[C@H](O)CC[C@]4(C)[C@H]3C[C@H](O)[C@]12C`, the Potency result is “inactive”. For `O=C(Nc1cccc(C2=NCCN2)c1)Nc1cccc(C2=NCCN2)c1`, the activity change, negative = inhibition is 41.3% [at 23.6 µM] (inactive). With `O=C1OC(=O)c2cc(Oc3ccc4c(c3)C(=O)OC4=O)ccc21`, the Potency result was “inactive”. On the same count and under the same terms, then `NS(=O)(=O)c1ccc(Cl)c(S(N)(=O)=O)c1`, with “inactive”; and `CCCCCC1CCCC(=O)O1` (stereo not given), with “inactive”; and `Cc1oc(=O)oc1CN1CCN(c2cc3c(cc2F)c(=O)c(C(=O)O)c2n3C(C)S2)CC1` (stereo not given), with “inactive”. The same measure, in the same setting: for `CC(C)(c1ccc(Oc2ccc3c(c2)C(=O)OC3=O)cc1)c1ccc(Oc2ccc3c(c2)C(=O)OC3=O)cc1` the value was “inactive”. The same measure, in the same setting: then `NC(=O)NC(=O)Cc1ccccc1`, with “inactive”; and `SCCSCCS`, with “inactive”. On to `CC(C)COC(=O)CC(C(=O)OCC(C)C)S(=O)(=O)O` (stereo not given), for which the Potency result is “inactive”.

Regarding `NC(=O)C1(N2CCCCC2)CCN(CCCC(=O)c2ccc(F)cc2)CC1`, the Potency entry was “inactive”.

With `Cc1nc2ccccc2c(=O)o1`, the Potency entry is “inactive”.

Regarding `CC(C)(CO)[C@@H](O)C(=O)NCCCO`, the Potency entry was “inactive”. Same read-out and setting: then `O=S1(=O)CCCC1`, with “inactive”. Still for that read-out and setting: then `N#CCCOCCOCCC#N`, with “inactive”; and `C=CCOc1cc(Cl)ccc1C(=O)NCCN(CC)CC`, with 17.4 µM (active). The same measure, in the same setting: then `CNC(=O)NC`, with “inactive”; and `COc1ccc(N=Nc2cc(C)c(N=Nc3ccc(S(=O)(=O)O)cc3)cc2OC)cc1`, with “inactive”. For `COC(/C=C(\C)CCC=C(C)C)OC`, the Potency result was “inactive”.
